Read-out in experiment [1]: Cyclin Dependent Kinase Inhibitor 1A (CDKN1A), CDKN1A (gene 1026)
Kind of experiment: LTEA_HepaRG_CDKN1A: Life Technologies and Expression Analysis (LTEA) Assay for Cyclin Dependent Kinase Inhibitor 1A (CDKN1A) using HepaRG (AID 2283450). The conditions noted are these: mRNA level, 48 h; actives raise or lower the signal. The method, boiled down:
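HepaRG, 48 h dosing, 8-pt half-log series from 100 uM top, 0.5% DMSO vehicle, duplicates. Readout: TaqMan qRT-PCR of CDKN1A transcript, housekeeping-normalized (ACTB, GAPDH, POLR2A). Up/down curve fit relative to DMSO.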

Read-out in experiment [2]: Cyclin D1 (CCND1), CCND1 (gene 595)
Kind of experiment: LTEA_HepaRG_CCND1: Life Technologies and Expression Analysis (LTEA) Assay for Cyclin D1 (CCND1) using HepaRG (AID 2283451).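 For AC50: differentiated human HepaRG liver cells in serum-free induction medium; TaqMan qRT-PCR transcript level normalised to ACTB GAPDH and POLR2A housekeeping genes.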 The note with it: mRNA level, 48 h; actives raise or lower the signal. A digest of the protocol:
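qRT-PCR (Fluidigm 96.96 array) read-out of transcript level, housekeeping-normalized (ACTB/GAPDH/POLR2A). HepaRG cells, 48 h chemical exposure, 8-point half-log series from 100 uM, 0.5% DMSO vehicle; gain or loss relative to DMSO baseline.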

Read-out in experiment [3]: catalase (CAT), CAT (gene 847)
Nature of the experiment: LTEA_HepaRG_CAT: Life Technologies and Expression Analysis (LTEA) Assay for catalase (CAT) using HepaRG (AID 2283452). The note with it: mRNA level, 48 h; actives raise or lower the signal. A digest of the protocol:
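Expression of CAT was quantified by TaqMan qRT-PCR with ACTB/GAPDH/POLR2A normalization after 48 h chemical exposure of HepaRG. Eight-point half-log series, top 100 uM, in 0.5% DMSO; gain or loss fitted against vehicle.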

Read-out in experiment [4]: flavin-containing dimethylaniline monooxygenases 3 (FMO3), FMO3 (gene 2328)
Nature of the experiment: LTEA_HepaRG_FMO3: Life Technologies and Expression Analysis (LTEA) Assay for flavin-containing dimethylaniline monooxygenases 3 (FMO3) using HepaRG (AID 2283453).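 For AC50: differentiated human HepaRG liver cells in serum-free induction medium.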 The note with it: mRNA level, 48 h; actives raise or lower the signal. The method, boiled down:
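Eight-point concentration-response in serum-free HepaRG cultures (top 100 uM, 0.5% DMSO, 48 h). Read-out: FMO3 mRNA level normalized to three endogenous control genes, fitted bidirectionally versus vehicle.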

Read-out in experiment [5]: Cytochrome P450 (CYP1A1), CYP1A1 (gene 1543)
Kind of experiment: LTEA_HepaRG_CYP1A1: Life Technologies and Expression Analysis (LTEA) Assay for Cytochrome P450 (CYP1A1) using HepaRG (AID 2283454). The conditions noted are these: mRNA level, 48 h; actives raise or lower the signal. A digest of the protocol:
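qRT-PCR read-out: CYP1A1 transcript normalized to three housekeeping genes, fitted bidirectionally against 0.5% DMSO vehicle baseline. Human HepaRG cells, 48 h chemical exposure, 8-point half-log series topping at 100 uM.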

Read-out in experiment [6]: CFLAR gene, CFLAR (gene 8837)
Nature of the experiment: LTEA_HepaRG_CFLAR: Life Technologies and Expression Analysis (LTEA) Assay for CFLAR gene using HepaRG (AID 2283455). The conditions noted are these: mRNA level, 48 h; actives raise or lower the signal. The method, boiled down: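 Transcript level by qRT-PCR (normalized to ACTB, GAPDH and POLR2A) after 48 h chemical exposure of HepaRG cells, top concentration 100 uM with half-log steps, 0.5% DMSO vehicle, duplicates; fitted bidirectionally against DMSO baseline.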

Read-out in experiment [7]: Forkhead box O1 (FOXO1), FOXO1 (gene 2308)
Kind of experiment: LTEA_HepaRG_FOXO1: Life Technologies and Expression Analysis (LTEA) Assay for Forkhead box O1 (FOXO1) using HepaRG (AID 2283456). The note with it: mRNA level, 48 h; actives raise or lower the signal. A digest of the protocol:
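FOXO1 transcript quantified by qRT-PCR after 48 h chemical exposure (top 100 uM, half-log steps, 0.5% DMSO) of HepaRG cells, housekeeping-normalized (ACTB/GAPDH/POLR2A). Changes fitted in both directions relative to vehicle.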

The nature of experiment [8]: CEETOX_H295R_TESTO: CeeTox H295R High-throughput Steroidogenesis Assay for Testosterone (TESTO) (AID 2283457). The note with it: actives raise or lower the signal. The method, boiled down:
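Readout: testosterone quantified by HPLC-MS/MS (C18, ESI positive) after MTBE liquid-liquid extraction of culture medium. Cells were H295R, 48 h chemical exposure per OECD 456 with modifications. Gain or loss of signal fitted relative to DMSO.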

Read-out in experiment [9]: growth arrest and DNA damage 45 (GADD45A), GADD45A (gene 1647)
Kind of experiment: LTEA_HepaRG_GADD45A: Life Technologies and Expression Analysis (LTEA) Assay for growth arrest and DNA damage 45 (GADD45A) using HepaRG (AID 2283458). The conditions noted are these: mRNA level, 48 h; actives raise or lower the signal. A digest of the protocol:
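HepaRG, 48 h exposure, 8 conc. (top 100 uM, half-log steps), 0.5% DMSO vehicle, duplicates. Read-out: qRT-PCR mRNA level, housekeeping-normalized (ACTB/GAPDH/POLR2A). Curves fit bidirectionally vs DMSO baseline.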

Read-out in experiment [10]: Forkhead box O3 (FOXO3), FOXO3 (gene 2309)
Nature of the experiment: LTEA_HepaRG_FOXO3: Life Technologies and Expression Analysis (LTEA) Assay for Forkhead box O3 (FOXO3) using HepaRG (AID 2283459). The conditions noted are these: mRNA level, 48 h; actives raise or lower the signal. The method, boiled down:
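FOXO3 transcript measured by qRT-PCR (normalized to ACTB, GAPDH, POLR2A) after 48 h exposure of HepaRG cells in serum-free induction medium. Duplicates, eight half-log concentrations up to 100 uM, 0.5% DMSO; gain or loss fitted against DMSO.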

Read-out in experiment [11]: ABC Transporter (ABCB1), ABCB1 (gene 5243)
Kind of experiment: LTEA_HepaRG_ABCB1: Life Technologies and Expression Analysis (LTEA) Assay for ABC Transporter (ABCB1) using HepaRG (AID 2283460). The note with it: mRNA level, 48 h; actives raise or lower the signal. A digest of the protocol: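 ABCB1 transcript level measured by TaqMan qRT-PCR against three housekeeping genes after 48 h chemical exposure of differentiated HepaRG cells. Top concentration 100 uM, half-log steps, eight points, 0.5% DMSO vehicle; bidirectional fit relative to DMSO.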

Read-out in experiment [12]: growth arrest and DNA damage 45 (GADD45B), GADD45B (gene 4616)
Kind of experiment: LTEA_HepaRG_GADD45B: Life Technologies and Expression Analysis (LTEA) Assay for growth arrest and DNA damage 45 (GADD45B) using HepaRG (AID 2283461). The note with it: mRNA level, 48 h; actives raise or lower the signal. A digest of the protocol: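 qRT-PCR read-out (Fluidigm TaqMan, housekeeping-normalized) of mRNA change in human HepaRG cells after 48 h chemical exposure; 8-point curve, top 100 uM, half-log steps, 0.5% DMSO vehicle; gain or loss fitted relative to DMSO baseline.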

Read-out in experiment [13]: ABC Transporter (ABCB11), ABCB11 (gene 8647)
Nature of the experiment: LTEA_HepaRG_ABCB11: Life Technologies and Expression Analysis (LTEA) Assay for ABC Transporter (ABCB11) using HepaRG (AID 2283463). The conditions noted are these: mRNA level, 48 h; actives raise or lower the signal. A digest of the protocol:
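ABCB11 transcript levels quantified by TaqMan qRT-PCR against three housekeeping genes after 48 h chemical exposure of HepaRG cultures. Concentrations up to 100 uM in half-log steps, 0.5% DMSO vehicle; both induction and suppression scored.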

Read-out in experiment [14]: ABC Transporter (ABCC2), ABCC2 (gene 1244)
Kind of experiment: LTEA_HepaRG_ABCC2: Life Technologies and Expression Analysis (LTEA) Assay for ABC Transporter (ABCC2) using HepaRG (AID 2283464). The note with it: mRNA level, 48 h; actives raise or lower the signal. The method, boiled down:
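qRT-PCR (TaqMan, Fluidigm array) read-out of ABCC2 mRNA, normalized to three housekeeping genes. Differentiated HepaRG cells were treated 48 h in serum-free induction medium with 8-point half-log series from 100 uM in 0.5% DMSO; curves fitted bidirectionally relative to DMSO.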

Read-out in experiment [15]: Broad substrate specificity ATP-binding cassette transporter ABCG2 (Homo sapiens) (UniProt Q9UNQ0)
Nature of the experiment: LTEA_HepaRG_ABCG2: Life Technologies and Expression Analysis (LTEA) Assay for ABC Transporter (ABCG2) using HepaRG (AID 2283465). The conditions noted are these: mRNA level, 48 h; actives raise or lower the signal. A digest of the protocol:
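ABCG2 transcript was quantified by TaqMan qRT-PCR against three housekeeping genes in HepaRG cells. Cells were treated in duplicate for 48 h across an 8-point half-log series up to 100 uM, with 0.5% DMSO vehicle. Gain or loss versus DMSO was fit.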

Read-out in experiment [16]: ATP-citrate lyase (ACLY), ACLY (gene 47)
Nature of the experiment: LTEA_HepaRG_ACLY: Life Technologies and Expression Analysis (LTEA) Assay for ATP-citrate lyase (ACLY) using HepaRG (AID 2283466). The note with it: mRNA level, 48 h; actives raise or lower the signal. The method, boiled down:
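ACLY mRNA quantified by qRT-PCR on Fluidigm arrays against three housekeeping genes, after 48 h chemical treatment of HepaRG cells (top concentration 100 uM, half-log steps, 0.5% DMSO vehicle). Up- or down-regulation fitted relative to DMSO.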

Read-out in experiment [17]: Peroxisomal acyl-coenzyme A oxidase 1 (ACOX1) gene, ACOX1 (gene 51)
Kind of experiment: LTEA_HepaRG_ACOX1: Life Technologies and Expression Analysis (LTEA) Assay for Peroxisomal acyl-coenzyme A oxidase 1 (ACOX1) gene using HepaRG (AID 2283467). The note with it: mRNA level, 48 h; actives raise or lower the signal. A digest of the protocol:
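ACOX1 transcript levels were quantified by TaqMan qRT-PCR against three housekeeping genes after 48 h chemical exposure of differentiated human HepaRG cells. Exposure used eight half-log steps topping at 100 uM, 0.5% DMSO vehicle, in duplicate. Bidirectional curve fits were made relative to DMSO.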

Read-out in experiment [18]: Alkaline Phosphatase, Placental (ALPP) gene, ALPP (gene 250)
Kind of experiment: LTEA_HepaRG_ALPP: Life Technologies and Expression Analysis (LTEA) Assay for Alkaline Phosphatase, Placental (ALPP) gene using HepaRG (AID 2283468).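 For AC50: differentiated human HepaRG liver cells in serum-free induction medium.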 The note with it: mRNA level, 48 h; actives raise or lower the signal. A digest of the protocol:
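qRT-PCR readout of ALPP mRNA (Fluidigm TaqMan), normalized to ACTB/GAPDH/POLR2A, after 48 h chemical exposure of HepaRG cells; 8-point half-log series, top 100 uM, 0.5% DMSO vehicle. Bidirectional curve fit versus DMSO baseline.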

Read-out in experiment [19]: Bcl-2 (BAD) gene, BAD (gene 572)
Nature of the experiment: LTEA_HepaRG_BAD: Life Technologies and Expression Analysis (LTEA) Assay for Bcl-2 (BAD) gene using HepaRG (AID 2283469). The note with it: mRNA level, 48 h; actives raise or lower the signal. A digest of the protocol: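 Read-out: qRT-PCR of BAD mRNA, normalized to three housekeeping genes. Human HepaRG cultures got 48 h chemical exposure in 0.5% DMSO, duplicate eight-point half-log series topping at 100 uM. Gain or loss of signal fitted versus DMSO vehicle.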

Experimental findings from PubChem BioAssay (EPA / NIEHS) are described below.

The source made the active and inactive calls. Rule for the calls: active = hit-call score of the fitted dose curve at least 0.9, where 1 is the maximum; inactive = score below 0.9.

Sequence of Broad substrate specificity ATP-binding cassette transporter ABCG2 (Homo sapiens) (Q9UNQ0 whole entry, looked up): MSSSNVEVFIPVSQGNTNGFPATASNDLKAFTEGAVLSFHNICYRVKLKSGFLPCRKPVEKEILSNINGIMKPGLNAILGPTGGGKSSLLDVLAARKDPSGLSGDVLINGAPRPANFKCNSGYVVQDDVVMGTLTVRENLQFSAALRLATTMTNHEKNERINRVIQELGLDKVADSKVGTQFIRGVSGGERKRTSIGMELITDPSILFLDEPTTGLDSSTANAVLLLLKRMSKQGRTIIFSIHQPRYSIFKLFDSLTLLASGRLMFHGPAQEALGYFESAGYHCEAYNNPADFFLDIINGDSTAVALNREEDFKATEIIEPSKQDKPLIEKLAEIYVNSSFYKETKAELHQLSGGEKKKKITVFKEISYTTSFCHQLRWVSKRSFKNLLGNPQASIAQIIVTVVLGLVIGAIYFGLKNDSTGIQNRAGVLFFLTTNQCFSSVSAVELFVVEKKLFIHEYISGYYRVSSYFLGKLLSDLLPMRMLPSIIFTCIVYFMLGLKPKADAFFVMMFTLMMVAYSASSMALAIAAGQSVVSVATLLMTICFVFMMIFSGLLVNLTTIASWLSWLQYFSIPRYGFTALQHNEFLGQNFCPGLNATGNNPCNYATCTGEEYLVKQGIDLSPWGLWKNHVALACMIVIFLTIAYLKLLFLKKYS

What is called AC50 is the concentration giving half of the maximal activity seen. Take `Cc1c2ccccc2c(C)c2c1ccc1ccccc12`: the AC50 in [1] was 35.1 µM (active); in experiment [2], 86.4 µM (active); in experiment [3], 48.5 µM (active); in experiment [4], 34.2 µM (active); in [5] it was 11.9 µM (active); in [6], 40.9 µM (active). For the same molecule, the AC50 in experiment [7] was 75 µM (active); in [9] it was 61.9 µM (active); in [10] it was 13 µM (active); in [12], 50 µM (active); in experiment [13], 30.6 µM (active); in experiment [15] it was 12.8 µM (active). Further, the AC50 is 27.7 µM (active) in [17] and 39.7 µM (active) in experiment [18]. Also, the outcome in experiment [8], in experiment [11], in [14], in [16] and in experiment [19] was inactive.

Take `O=C1c2ccccc2C(=O)N1CCc1noc(-c2ccc(CN3CCCCCC3)s2)n1`: the outcome in experiment [1], in [2], in experiment [3], in [4], in experiment [6] and in experiment [7] was inactive. Moreover, the molecule was classed as inactive in [9], in experiment [10], in [11], in experiment [13], in [14] and in experiment [15]. The molecule was classed as inactive in [16], in experiment [17], in [18] and in experiment [19]. Further, the AC50 in experiment [5] was 8.04 µM (active).

With `Cc1ccc2oc(CN(Cc3ccccc3)C(=O)Nc3c(F)cc(F)cc3F)c(-c3ccc(Cl)cc3)c2c1`, the outcome in experiment [1], in experiment [2], in experiment [6], in experiment [7], in experiment [10] and in experiment [12] was inactive. In addition, the molecule was classed as inactive in experiment [13], in experiment [16], in experiment [18] and in experiment [19]. Besides, the AC50 is 8.81 µM (active) in experiment [3]; 59.5 µM (active) in experiment [4]; 22 µM (active) in experiment [5]; 8.78 µM (active) in experiment [9]; 19.7 µM (active) in experiment [11]; 13.7 µM (active) in experiment [14]. In experiment [15], the half-maximal activity concentration (AC50) is 17.6 µM (active).
